# TDP1 cell CPT = growth inhibition of DT40 Tdp1-/-;hTDP1 cells with camptothecin (screen for TDP1 inhibitors); Potency, µM (series often up to 46.2 µM), inactives show at the highest dose activity change, negative = growth inhibition, most hits filed as inhibitors; chicken DT40 Tdp1-/-;hTDP1 cells + 20 nM CPT, ATP luminescence, 48 h; AID 686979; 12% of 420,000 active; note: potency is the fitted concentration of half-maximal effect; nearly all actives have a fitted effect of over 55% in size
#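 Chicken DT40 Tdp1-/- cells complemented with human TDP1, 400 cells/well, exposed to compounds plus 20 nM camptothecin for at least 48 h at 37 C; viability read as ATP content by CellTiter-Glo luminescence.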
# DT40 TDP1 no CPT = qHTS for Inhibitors of human tyrosyl-DNA phosphodiesterase 1 (TDP1): qHTS in cells in absence of CPT | 15% of 420,000 active | DT40 Tdp1-/- hTDP1 cells, no CPT, ATP luminescence, 48 h | AID 686978, 2013 | Potency, µM (top dose mostly 46.2 µM), without a hit: at the highest dose activity change, negative = growth inhibition, hits mostly inhibitors; note: potency is the fitted concentration of half-maximal effect; nearly all actives have a fitted effect of over 55% in size
#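 No-CPT arm: Tdp1-/-;hTDP1 DT40 cells (400/well) plus compounds, incubated ≥48 hr at 37 °C. Readout CellTiter-Glo luminescence.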
# IL1B secr inh = inhibitors of inflammasome signaling (IL-1 beta secretion); activity change, % at 57.5 µM; THP-1 LPS/ATP IL-1B secretion, AlphaLISA, 16 h; active compounds read low; 4.7% of 360,000 active; in the data active = activity change below about -50%; inconclusive = mostly about -30% to -49%
#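 Secreted IL-1B measured by AlphaLISA bead assay after 16 h compound exposure of THP-1 cells; compounds (final up to 57.5 uM) added 1 h before LPS (250 ng/mL) and ATP (1.25 mM) stimulation; lower signal means less secretion.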
# HT1080-NT tox = kills 2HG-producing HT-1080-NT fibrosarcoma cells | HT-1080-NT fibrosarcoma viability, CellTiter-Glo ATP luminescence, 48 h | Potency, µM (top dose mostly 46.1 µM), for inactives: at the top dose activity, negative = less viability, usual class: cytotoxic | 1.6% of 360,000 active;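 note: NT is the 2HG producing partner of a matched IDH1 knockdown line; potency is the fitted concentration of half-maximal effect; 0% = DMSO-treated cells and -100% = media-only wells without cells; nearly all actives have a fitted effect of over 55% in size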
#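 Luminescent CellTiter-Glo readout after 48 hours of compound exposure at 37 degrees C defined viability of HT-1080-NT cells. Activity was normalized to DMSO wells and cell-free media wells; concentration-response curves were fitted and assigned curve classes.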
# ELG1 DNA repair = inhibitors of ELG1-dependent DNA repair in HEK293T cells; Potency, µM (highest dose often 46.1 µM), inactives show at the top dose activity change, negative = inhibition, usual class: inhibitors; 2.3% of 330,000 active; AID 504467; HEK293T ELG1-luciferase reporter, luminescence, 16 h; DNA damage induced by 5-fluorouridine; note: potency is the fitted concentration of half-maximal effect; nearly all actives have a fitted effect of over 55% in size
#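 HEK293T cells expressing luciferase-tagged ELG1 (2,000/well) received 5-Fluorouridine plus compound or DMSO for 16 hr at 37 °C. Luciferase was read by ONE-Glo luminescence after 30 min at room temperature.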
# HT1080 IDH1KD tx = toxicity to HT-1080 IDH1 knockdown cells (counter line) | HT-1080 IDH1 knockdown viability, ATP luminescence, 48 h | Potency, µM (highest dose often 46.1 µM), for inactives: at the top dose activity, negative = toxicity, usual class: cytotoxic | 2% of 360,000 active | AID 686971;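 note: potency is the fitted concentration of half-maximal effect; 0% = DMSO wells and -100% = cell-free medium wells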
#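 % activity derives from luminescence (CellTiter-Glo), normalised to DMSO and no-cell wells. HT-1080-IDH1KD cells, 750/well, had 48 h compound exposure at 37 °C.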
# Numbers without * were called inactive; ? = inconclusive; . = no result given; [ ] = remark or other dose. Shown are actives, neighbours in structure and some others; about 19% of the full set was active somewhere. Unless noted, calls come from the whole dose curve; as a rule, active = well fitted curve in the direction sought with a large enough effect; inconclusive = small, poorly fitted or top-dose-only effect, or another doubt; inactive = no such curve, though single readings can be large; an effect the other way counts as inactive or inconclusive. Unless noted, % is set by controls: 0 for no effect and ±100 for the full control effect.
SMILES,TDP1 cell CPT,DT40 TDP1 no CPT,IL1B secr inh,HT1080-NT tox,ELG1 DNA repair,HT1080 IDH1KD tx
Cc1nc(SCC(=O)Nc2ccccc2)c2oc3ccccc3c2n1,-5%,-30%,3,5%,4%,-2%
CN(C)c1ccc(C(=O)C(=O)c2ccccc2)cc1,-4%,12%,-1,1%,?,7%
Cc1ccc(-c2cc(C(=O)N/N=C/c3ccc([N+](=O)[O-])o3)c3ccccc3n2)o1,18µM*,13µM*,?,?,8%,?
O=C(Nc1cccc2ccccc12)c1ccc([N+](=O)[O-])s1,15µM*,10µM*,15,?,16µM*,?
O=C1c2cccc([N+](=O)[O-])c2C(=O)N1CCO,2%,1%,10,13%,-5%,16%
COc1ccccc1C(=O)Nc1nc(-c2ccccc2)ns1,-29%,23µM*,.,.,.,.
CCOC(=O)C1(C)CCCN(C(=O)c2c(F)cccc2F)C1 (stereo unspecified),-14%,-9%,9,?,.,1%
C/C(=N\NC(=O)c1cc(Br)ccc1O)c1ccccn1,3.3µM*,3.7µM*,-81*,?,?,?
O=C(CC[C@H]1O[C@@H](n2ccc(=O)[nH]c2=O)[C@H](O)[C@@H]1O)N[C@H](Cc1ccccc1)C(=O)NCC1CCCO1 (stereo partly specified),-6%,8%,0,0%,.,12%
O=C(CCCN1C(=O)NC2(CCCC2)C1=O)Nc1cccc(S(=O)(=O)N2CCOCC2)c1,3%,-15%,6,1%,10%,-1%
CCOc1ccc(C2=CC(c3cccc(Br)c3)n3c(nc4ccccc43)N2)cc1Cl (stereo unspecified),?,13µM*,.,.,.,.
N#C/C(=C\c1cccc(OCC(=O)O)c1)c1nc2ccccc2[nH]1,4%,14%,0,-10%,-5%,1%
CC(C)COc1ccc(C(=O)Nc2ccc(N3CCOCC3)cc2N2CCOCC2)cc1,18µM*,16µM*,-12,6%,-24%,1%
COc1ccc(S(=O)(=O)N2CC(O)CC2C(=O)OCc2nc3sc(C)c(C)c3c(=O)[nH]2)cc1 (stereo unspecified),-14%,-16%,21,0%,-1%,-3%
CC1CCN(S(=O)(=O)CCNC(=O)c2ccccc2)CC1,0%,1%,-2,15%,28%,15%
COc1ccc(NC(=O)CSc2nc3cc(OC)c(OC)cc3c3nc(-c4ccccc4)nn23)cc1Cl,25%,-6%,.,.,.,.
O=C(c1cccc2ccccc12)N1CCN=C1SCc1ccc([N+](=O)[O-])cc1,-17%,?,-65*,-1%,15%,0%
COc1ccc(C(=O)Nc2ccc3oc(-c4ccc(OC)cc4)nc3c2)cc1,5%,-20%,.,.,.,.
Cc1cc(N/N=C/c2ccccc2)nc(NCc2ccccc2)n1,4.6µM*,2.6µM*,-4,-20%,?,-5%
CN(C)C(N)=NCCC[C@H](N)C(=O)O,4%,-13%,-10,16%,.,11%
Cc1nc(SCC(=O)N2CCCc3ccccc32)c2oc3ccccc3c2n1,16µM*,?,-8,-2%,11%,8%
COc1ccc(C(=O)Nc2nc3ccccc3s2)c(OC)c1,?,21µM*,-14,21µM*,3.7µM*,21µM*
CC(=O)Nc1ccc(S(=O)(=O)NC(C)c2nc(-c3ccccc3)no2)cc1 (stereo unspecified),-16%,-8%,-3,-8%,10%,9%
CC(C)C1C(=O)N(Cc2cn(CCC3OCCO3)nn2)CCS(=O)(=O)N1Cc1ccc(-c2ccncc2)cc1 (stereo unspecified),-27%,-28%,18,-4%,.,-1%
COc1ccc(-c2nc3c(c(SCc4ccc(Br)cc4)n2)Cc2c(CO)cnc(C)c2O3)cc1,?,4.1µM*,.,.,.,.
Clc1cccc(-n2ncc3c(N4CCCCCC4)ncnc32)c1,-22%,-14%,.,.,.,.
COc1ccc(CN2CCCC(Cn3cc(C(=O)N4CCCC4)nn3)C2)c(O)c1 (stereo unspecified),1%,-6%,.,.,.,.
Nc1ccc(Br)cc1Br,-21%,17%,0,-1%,4%,0%
